This passage reports growth results from PubChem BioAssay (NCI).

About 83,000 compounds went through this panel and 20% of them were active in at least one assay; those are over-represented in the sample as a whole.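 The endpoint reported here, percent growth, reads 100 for growth as untreated, 0 for no net growth and -100 for all cells dead.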 Values without a mark were called inactive. Activity calls are given as the source filed them. Rule for the calls: active = growth percent below 10; inactive = the rest.

Common to all, as to assay: NCI-60 one-dose screen, 48 h (100 = growth as untreated, 0 = no growth, -100 = all killed)
Holding throughout (conditions): 10 µM unless noted

In experiment [1] the test system is NCI-H23 lung.
Experiment [2] has as its system NCI-H226 lung.
The test system of experiment [3] is NCI-H322M lung.
The test system of experiment [4] is HOP-62 NSCLC.
For experiment [5], the system named is NCI-H460 lung.
Experiment [6] relates to NCI-H522 lung.
Experiment [7] deals with A549/ATCC NSCLC.
Experiment [8] deals with 786-0 renal.
For experiment [9], the system named is COLO 205 colon.
The subject of experiment [10] is DU-145 prostate.
For experiment [11], the system named is K-562 leukemia.
The test system of experiment [12] is MALME-3M melanoma.
Experiment [13] relates to MDA-MB-231 breast.
For experiment [14], the system named is RXF 393 renal.
Experiment [15] concerns SF-268 CNS.
Experiment [16] concerns SF-295 CNS.
In experiment [17] the test system is SF-539 CNS.
The test system of experiment [18] is UACC-257 melanoma.
For experiment [19], the system named is M14 melanoma.

Consider `O=C(Nc1ccc(Cl)cc1)c1cc(-c2ccc(Cl)cc2)c2sc(=O)[nH]c2n1`, for which the growth in experiment [1] is 2.31% (active); in [2] it was 0.841% (active); in experiment [3], 6.21% (active); in experiment [4], -19% (active); in experiment [5] it was -5.14% (active); in experiment [6], -26.3% (active). In addition, the growth in experiment [7] is 1.59% (active); in experiment [8], 6.31% (active); in experiment [9] it was -52.1% (active); in experiment [10], 16.5%; in experiment [11], -12.8% (active); in experiment [12], -13.8% (active). In addition, the growth in experiment [13] was -30.9% (active); in experiment [14] it was -3.38% (active); in experiment [15] it was 14.1%; in experiment [16], -12.5% (active); in experiment [17], 7.84% (active); in [18], -24.9% (active). In [19], the growth was 8.92% (active).

Regarding `O=C(N/N=C\c1cc(Br)ccc1O)c1ccncc1`, the growth was 43.5% in experiment [1]; 39.9% in experiment [2]; 41% in [3]; 15% in experiment [4]; 6.66% (active) in [5]; -27.2% (active) in [6]. For the same compound, the growth was 55.6% in experiment [7]; 18.4% in [8]; 7.89% (active) in experiment [9]; 39.4% in experiment [10]; 20.3% in experiment [11]; 46.5% in experiment [12]. In addition, the growth was 46.6% in experiment [13]; 54.9% in experiment [14]; 35.4% in experiment [15]; 55.7% in experiment [16]; 34.3% in experiment [17]; 11.5% in [18]. In experiment [19], the growth is 19.2%.

With `CN(C)c1ccc(/C=C\c2cccc[n+]2C)cc1`, the growth was 46.6% in experiment [1]; 67.7% in experiment [2]; 102% in [3]; 48% in [4]; 69.5% in experiment [5]; 30.5% in [6]. In addition, the growth in experiment [7] was 20.8%; in experiment [8], 69.3%; in experiment [9], -35.6% (active); in [10] it was 70.1%; in [11] it was 21%; in experiment [12], 57.4%. The growth was 73.4% in experiment [13]; 86.6% in experiment [14]; 26.7% in experiment [15]; 19% in experiment [16]; 58.9% in [17]; 31.7% in experiment [18]. Further, the growth in experiment [19] was 69.6%.

For `O=C(O)c1ccccc1Oc1cc(-c2ccco2)nc(OCCN2CCOCC2)n1`, the growth in experiment [1] is 106%; in experiment [2] it was 97%; in [3], 94.6%; in experiment [4], 99.9%; in [5], 116%; in [6], 92.1%. Moreover, the growth in experiment [7] was 106%; in experiment [8], 96.5%; in [9], 103%; in experiment [10], 113%; in experiment [11], 107%; in experiment [12], 98.3%. Moreover, the growth is 98.8% in [13]; 115% in [14]; 114% in [15]; 102% in [16]; 108% in experiment [17]; 108% in [18]. Further, the growth in [19] was 99.1%.

Take `COc1ccc(-c2nc3ccccc3n3cccc23)cc1`: the growth was 86.1% in experiment [1]; 94.7% in experiment [2]; 96.6% in experiment [3]; 116% in experiment [4]; 112% in experiment [5]; 101% in experiment [6]. The growth is 102% in [7]; 100% in experiment [8]; 120% in experiment [9]; 119% in experiment [10]; 96.3% in experiment [11]; 127% in experiment [12]. In addition, the growth in [13] was 97.9%; in experiment [14] it was 135%; in experiment [15], 109%; in experiment [16] it was 114%; in [17], 101%; in [18], 109%. Besides, the growth in experiment [19] is 100%.

On to `COc1ccc(Nc2nc(N)nc3c(=O)[nH]ccc23)cc1`, for which the growth in experiment [1] is 85.8%; in [2], 105%; in experiment [3] it was 103%; in [4], 111%; in [5] it was 107%; in experiment [6] it was 99.5%. In addition, the growth in experiment [7] was 104%; in experiment [8] it was 106%; in experiment [9], 118%; in experiment [10] it was 114%; in experiment [11] it was 69%; in experiment [12], 150%. The growth was 110% in experiment [13]; 133% in [14]; 106% in experiment [15]; 106% in [16]; 104% in experiment [17]; 131% in [18]. Besides, in [19], the growth was 108%.

As to `O=C(CSc1nnc(Cc2ccccc2Nc2c(Cl)cccc2Cl)n1-c1ccccc1)N1N=C(c2ccc3ccccc3c2)CC1c1ccc(Cl)cc1` (configuration not stated), the growth in experiment [1] is 96.2%; in experiment [2] it was 98.8%; in experiment [3], 90.7%; in [4], 92.7%; in experiment [5], 106%; in experiment [6], 66.1%. Further, the growth is 96.3% in experiment [7]; 95.9% in experiment [8]; 102% in experiment [9]; 94.3% in experiment [10]; 101% in experiment [11]; 95.4% in experiment [12]. The growth is 104% in [13]; 124% in experiment [14]; 89.1% in [15]; 100% in experiment [16]; 106% in [17]; 117% in [18]. For the same compound, the growth in experiment [19] was 98.4%.

As for `COc1cc(NCCC2CCCCN2)c2ncccc2c1OC` (configuration not stated), the growth in experiment [1] is 49.1%; in experiment [2], 117%; in [3], 116%; in [4], 102%; in experiment [5] it was 80.3%; in experiment [6], -7.89% (active). Besides, the growth in [7] was 82.1%; in experiment [8], 90.1%; in [9], 78.1%; in experiment [10] it was 87.5%; in [11] it was 64.7%; in [12] it was 134%. The growth in experiment [13] is 74.2%; in [14], 111%; in [15], 92.9%; in experiment [16], 110%; in experiment [17], 92%; in [18], 66.3%. Further, the growth in experiment [19] was 92.1%.
